Measurements published in PubChem BioAssay.
“And” between values parts separate entries of the source, which are not always exact repeats. Equal values may be shown once. The source made the active and inactive calls. Unless noted, no stated cut-off is given here; in the data, active means inhibition above about 80%; inactive means the rest.

Legend:
[1] = target: 6-phosphogluconate dehydrogenase, decarboxylating (Homo sapiens) (UniProt P52209); assay: 6PGD enzyme inhibitors, primary screen, biochemical, human, recombinant enzyme, NADPH absorbance (AID 1159550;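 active means at least 20% inhibition of 6-phosphogluconate dehydrogenase activity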); details: recombinant 6PGD, NADPH absorbance 341 nm; at 10 µM; stronger effect = higher value
[2] = sensitizers of A549 cells to miR-34 induction, primary screen, imaging, A549 dox-inducible miR-34, nuclei and caspase counts (AID 1347080;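 active means compounds whose cell count with miR-34 switched on is under 0.7 times the count with it off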); details: A549 miR-34 inducible, Hoechst nuclei count, 48 h
[3] = viability rescue of complex I mutant cybrids, primary screen, cell-based, galactose medium, ATP luminescence (AID 1645843;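 active means z-score of at least 1.8 in each of two replicates, scored against plate mean and spread of sample wells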;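 further: positive z means more ATP and so rescue of galactose-driven cybrid death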); details: complex I mutant cybrid cells, 72 h, stronger effect = higher value
[4] = LFS_MB_P medulloblastoma growth inhibition, cell-based, chromothripsis tumors, cisplatin or BGB combos (AID 1671449); details: LFS_MB_P medulloblastoma cells;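 further: cells exposed for 96 hours; 0% = vehicle DMSO and 100% = killing by high DMSO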
[5] = HDN33 neuroblastoma growth inhibition, cell-based, chromothripsis tumors, cisplatin or BGB combos (AID 1671450); details: HDN33 neuroblastoma cells, stronger effect = higher value;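 further: cells exposed to compound for four days; 0% = vehicle DMSO and 100% = cell killing by high DMSO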
[6] = ICB984 medulloblastoma cell growth inhibition, synergistic combos for chromothripsis tumors, cisplatin or BGB combos (AID 1671451; call rule not given here;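 further: cells exposed for 96 hours before readout; 0% = vehicle DMSO and 100% = killing by high DMSO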); details: ICB984 medulloblastoma cells, drug combinations, stronger effect = higher value
[7] = LFS_MB_1R medulloblastoma cell growth inhibition, synergistic combos for chromothripsis tumors, cisplatin or BGB combos (AID 1671452); details: LFS_MB_1R medulloblastoma cells, stronger effect = higher value;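 further: cells exposed for 96 hours before readout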
[8] = HTB85 osteosarcoma cell growth inhibition, synergistic combos for chromothripsis tumors, BGB or cisplatin IC20 combos (AID 1671453); details: HTB85 osteosarcoma cells, drug combinations, stronger effect = higher value;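 further: cells exposed for 96 hours before readout; 0% = vehicle DMSO and 100% = high DMSO killing control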
[9] = CRL2098 osteosarcoma cell growth inhibition, synergistic combos for chromothripsis tumors, BGB or cisplatin IC20 combos (AID 1671454); details: CRL2098 osteosarcoma cells, drug combinations, stronger effect = higher value;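 further: cells exposed for 96 h before readout; 0% = vehicle DMSO and 100% = killing by high DMSO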
[10] = HD-MB03 medulloblastoma cell growth inhibition, synergistic combos for chromothripsis tumors, BGB or cisplatin IC20 combos (AID 1671455; in the data active means inhibition above about 83%;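 further: 0% = vehicle DMSO and 100% = high DMSO as cytotoxic control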); details: HD-MB03 medulloblastoma cells, stronger effect = higher value
[11] = UWB1.289 ovarian carcinoma cell growth inhibition, synergistic combos for chromothripsis tumors, BGB or cisplatin combos (AID 1671456); details: UWB1.289 ovarian carcinoma cells, stronger effect = higher value;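 further: cells exposed to compound for four days; 0% = vehicle DMSO and 100% = killing by high DMSO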
[12] = LFS_MB_2R medulloblastoma cell growth inhibition, synergistic combos for chromothripsis tumors, cisplatin combos (AID 1671457); details: LFS_MB_2R medulloblastoma cells, stronger effect = higher value;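 further: cells exposed to compound for four days before readout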
[13] = MDA-MB-436 breast carcinoma cell growth inhibition, synergistic combos for chromothripsis tumors, BGB or cisplatin combos (AID 1671458; call rule not given here;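 further: cells exposed for 96 hours; 0% = vehicle DMSO and 100% = killing by high DMSO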); details: MDA-MB-436 breast carcinoma growth inhibition, drug combinations, stronger effect = higher value
[14] = UWB1.289_BRCA1 ovarian cancer growth, cell-based, BGB or cisplatin combinations (AID 1671459); details: UWB1.289 BRCA1 ovarian carcinoma, drug combinations, stronger effect = higher value
[15] = human astrocyte viability loss, single and combined drugs, cytotoxicity control for chromothriptic childhood tumor combination screen, cell-based, BGB or cisplatin IC20 combos (AID 1671460); details: Human astrocytes, drug combinations, stronger effect = higher value;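 further: cells exposed to compounds for 96 hours before viability readout; 0% = vehicle and 100% = killing control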
[16] = growth inhibition of BT084 medulloblastoma cells, cell-based, ICGC_MB145, cisplatin and BGB IC40 combos (AID 1671461); details: drug combinations, stronger effect = higher value;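 further: cells exposed to drugs for 96 hours; 0% = vehicle DMSO and 100% = high DMSO full killing control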
[17] = growth inhibition of RCMB18 medulloblastoma cells, cell-based, cisplatin and BGB IC40 combos (AID 1671462); details: stronger effect = higher value;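 further: cells exposed to compound for four days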
[18] = growth inhibition of CRL1545 osteosarcoma cells, cell-based, cisplatin and BGB IC20 combos (AID 1671464); details: stronger effect = higher value;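 further: cells exposed to compound for 96 hours before readout; 0% = vehicle DMSO and 100% = high DMSO killing control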
[19] = measured here: combination with BGB IC40, at 0.05 µM
[20] = measured here: with BGB IC20 combination, at 0.5 µM
[21] = measured here: with cisplatin IC20 combination, at 0.5 µM
[22] = measured here: combination with cisplatin, at 0.5 µM
[23] = measured here: combination with cisplatin, at 5 µM

6-phosphogluconate dehydrogenase, decarboxylating (Homo sapiens), sequence (P52209 whole entry, looked up): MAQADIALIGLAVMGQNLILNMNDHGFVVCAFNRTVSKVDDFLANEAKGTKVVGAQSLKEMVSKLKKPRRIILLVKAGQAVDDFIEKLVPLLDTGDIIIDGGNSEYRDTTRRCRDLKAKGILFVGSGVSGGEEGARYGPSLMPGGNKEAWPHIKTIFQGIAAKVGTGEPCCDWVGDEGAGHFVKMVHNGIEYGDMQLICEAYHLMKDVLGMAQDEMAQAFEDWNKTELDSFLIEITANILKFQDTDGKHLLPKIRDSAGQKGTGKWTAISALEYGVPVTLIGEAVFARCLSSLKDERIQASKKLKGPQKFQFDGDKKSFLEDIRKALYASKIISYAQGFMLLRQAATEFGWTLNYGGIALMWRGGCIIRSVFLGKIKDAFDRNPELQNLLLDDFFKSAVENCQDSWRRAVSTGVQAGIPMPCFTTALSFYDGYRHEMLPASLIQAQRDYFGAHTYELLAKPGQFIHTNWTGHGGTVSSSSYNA

## COc1cc(C2c3cc4c(cc3C(OC3OC5COC(C)OC5C(O)C3O)C3COC(=O)C23)OCO4)cc(OC)c1O (centres undefined)
[1]
  inhibition: -3.12% (inactive)
[2]; stronger effect = lower value, cell number ratio, induced over uninduced
  fold change: 0.803 (inactive)
[2]; measured here: relative caspase fold change +Dox/-Dox
  fold change: 1.95
[2]; measured here: total cells with miR-34 induction, stronger effect = lower value
  cell count: 3290
[2]; measured here: total cells without miR-34 induction
  cell count: 4090
[3]
  z-score: -1.39 (inactive)
[4]; at 0.5 µM, stronger effect = higher value
  inhibition: -32.6% (inactive) and -17.8% (inactive)
[4]; measured here: combination with BGB IC20, at 0.005 µM
  inhibition: -28.8% and 2.01%
[4]; measured here: combination with BGB IC40, at 0.005 µM
  inhibition: -24.3% and 13.4%
[4]; [19]
  inhibition: -29.9% and -0.69%
[4]; measured here: combination with cisplatin, at 0.5 µM, stronger effect = higher value
  inhibition: -45.5% and -45.4%
[4]; measured here: combination with cisplatin, at 5 µM, stronger effect = higher value
  inhibition: -34.4% and -6.98%
[5]; BGB combo, at 5 µM
  inhibition: 47.6% and 64.8%
[5]; at 0.5 µM
  inhibition: 15.7% (inactive) and 26.2% (inactive)
[5]; cisplatin combo, at 5 µM
  inhibition: 44.6% and 49%
[5]; [20]
  inhibition: 15.9% and 28.5%
[5]; [21]
  inhibition: -1.85% and 5.29%
[5]; single agent, at 5 µM
  inhibition: 68.9% and 70.5%
[6]; BGB IC20 combo, at 0.005 µM
  inhibition: -20.6% and 5.1%
[6]; BGB IC40 combo, at 0.005 µM
  inhibition: -32.2% and -0.661%
[6]; BGB IC40 combo, at 0.05 µM
  inhibition: -74.4% and -28.1%
[6]; at 0.5 µM
  inhibition: -29.8% (inactive) and -8.32% (inactive)
[6]; cisplatin combo, at 0.05 µM
  inhibition: -80.7% and -31.6%
[6]; cisplatin combo, at 0.5 µM
  inhibition: -45.1% and -7.65%
[6]; cisplatin combo, at 5 µM
  inhibition: -73.3% and -20.4%
[6]; measured here: 5 uM single agent, at 5 µM
  inhibition: -13% and -19.7%
[7]; at 0.5 µM
  inhibition: -24.1% (inactive) and -15.7% (inactive)
[7]; [19]
  inhibition: -34.7% and -15.9%
[7]; [22]
  inhibition: -23.9% and -48.9%
[7]; [23]
  inhibition: -59.7% and -24.4%
[8]; at 0.5 µM
  inhibition: 3.37% (inactive) and 12.3% (inactive)
[8]; measured here: with BGB IC20, at 0.5 µM
  inhibition: -1.07% and 17.8%
[8]; measured here: with BGB IC20, at 5 µM
  inhibition: 84.3% and 86%
[8]; measured here: with cisplatin IC20, at 0.5 µM
  inhibition: -5.76% and 1.07%
[8]; measured here: with cisplatin IC20, at 5 µM
  inhibition: 76.7% and 87%
[8]; single agent, at 5 µM
  inhibition: 84.8% and 89.6%
[9]; at 0.5 µM
  inhibition: -81.8% (inactive) and -42.5% (inactive)
[9]; measured here: combination with BGB at IC20, at 0.5 µM
  inhibition: -58% and -65.7%
[9]; measured here: combination with cisplatin at IC20, at 0.5 µM
  inhibition: -127% and -42.7%
[10]; at 0.5 µM
  inhibition: 58.9% (inactive) and 63.9% (inactive)
[10]; measured here: combo with BGB at IC20, at 0.5 µM
  inhibition: 56.6% and 69.3%
[10]; measured here: combo with cisplatin at IC20, at 0.5 µM
  inhibition: 64.2% and 61.2%
[11]; at 0.5 µM
  inhibition: -3.51% (inactive) and 0.59% (inactive)
[11]; measured here: inhibition with BGB combination, at 0.05 µM
  inhibition: 2.23% and -16.8%
[11]; measured here: inhibition with cisplatin combination, at 0.05 µM
  inhibition: -32.6% and -11.7%
[12]; at 0.5 µM
  inhibition: -20.7% (inactive) and -2.13% (inactive)
[12]; [22]
  inhibition: -26.1% and 1.95%
[12]; [23]
  inhibition: -15.5% and -45.8%
[13]; at 0.5 µM
  inhibition: 19.1% (inactive) and 27.8% (inactive)
[13]; measured here: BGB combination, at 0.5 µM
  inhibition: 8.19% and 23.7%
[13]; measured here: BGB combination, at 5 µM
  inhibition: 34% and 51.6%
[13]; measured here: cisplatin combination, at 0.5 µM
  inhibition: 17.4% and 18.9%
[13]; measured here: cisplatin combination, at 5 µM
  inhibition: 53.5% and 66.5%
[14]; BGB combination, concentration series, at 5 µM
  inhibition: 13% and 11.6%
[14]; at 0.5 µM
  inhibition: -8.08% (inactive) and 2.75% (inactive)
[14]; cisplatin combination, concentration series, at 5 µM
  inhibition: -5.18% and 30.7%
[15]; at 0.5 µM
  inhibition: 37.7% (inactive) and 21.4% (inactive)
[15]; measured here: combo with BGB IC20, at 0.5 µM
  inhibition: 41.3% and 27.7%
[15]; measured here: combo with cisplatin IC20, at 0.5 µM
  inhibition: 11.1% and -19.1%
[16]; at 0.5 µM
  inhibition: -29.6% (inactive) and -14.9% (inactive)
[16]; cisplatin combination, at 0.5 µM
  inhibition: -28.5% and -4.54%
[16]; cisplatin combination, at 5 µM
  inhibition: 10.8% and 15.8%
[16]; measured here: BGB IC40 combination 0.05 uM, at 0.05 µM
  inhibition: 35.1% and 9.21%
[16]; single agent, at 5 µM
  inhibition: -17.9% and 3.25%
[17]; at 0.5 µM
  inhibition: -14.2% (inactive) and -26.4% (inactive)
[17]; cisplatin combo, at 5 µM
  inhibition: -20.2% and -20.5%
[17]; measured here: BGB IC40 combination, at 0.05 µM
  inhibition: -25.5% and -24.7%
[17]; [22]
  inhibition: -16.3% and -39.4%
[17]; single agent, at 5 µM
  inhibition: -18.8% and -0.235%
[18]; at 0.5 µM
  inhibition: 27.6% (inactive) and 42.6% (inactive)
[18]; [20]
  inhibition: 19.9% and 59.6%
[18]; [21]
  inhibition: 30.4% and 32.6%
[18]; single agent, at 0.05 µM
  inhibition: -27% and -16.2%
[18]; single agent, at 5 µM
  inhibition: 72.5% and 78.1%
